# bovine MsrA act: activators of bovine methionine sulfoxide reductase A; purified bovine MsrA, absorbance read-out; activation, % at 10.6 µM; actives 0.3% (n = 360,000); in the data active = activation above about 7.5%
# MsrA inh: inhibits bovine methionine sulfoxide reductase A; purified bovine MsrA, absorbance read-out; actives 0.75% (n = 360,000); inhibition, % at 15.5 µM
# OPRM1-OPRD1 inv: inverse agonists of human mu-delta opioid receptor heterodimerization | P35372+P41143 | cell-based MOR-DOR heterodimer luminescence, inverse agonism | inhibition, % at 9.3 µM | actives 0.21% (n = 340,000) | AID 504357; in the data active = inhibition above about 22%, passing the limit was not always enough
# Target sequence (P35372 whole entry, looked up): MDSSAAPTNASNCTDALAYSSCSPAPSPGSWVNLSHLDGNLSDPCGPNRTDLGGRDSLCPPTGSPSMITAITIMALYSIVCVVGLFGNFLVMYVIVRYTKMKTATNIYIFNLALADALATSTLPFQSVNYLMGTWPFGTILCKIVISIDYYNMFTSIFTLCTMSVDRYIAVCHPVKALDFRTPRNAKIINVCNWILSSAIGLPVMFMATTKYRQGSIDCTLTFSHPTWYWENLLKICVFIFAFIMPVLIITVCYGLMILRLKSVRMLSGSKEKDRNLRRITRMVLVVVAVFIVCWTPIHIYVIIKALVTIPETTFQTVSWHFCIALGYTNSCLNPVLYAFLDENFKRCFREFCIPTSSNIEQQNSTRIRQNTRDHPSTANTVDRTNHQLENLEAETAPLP
# Target sequence (P41143 whole entry, looked up): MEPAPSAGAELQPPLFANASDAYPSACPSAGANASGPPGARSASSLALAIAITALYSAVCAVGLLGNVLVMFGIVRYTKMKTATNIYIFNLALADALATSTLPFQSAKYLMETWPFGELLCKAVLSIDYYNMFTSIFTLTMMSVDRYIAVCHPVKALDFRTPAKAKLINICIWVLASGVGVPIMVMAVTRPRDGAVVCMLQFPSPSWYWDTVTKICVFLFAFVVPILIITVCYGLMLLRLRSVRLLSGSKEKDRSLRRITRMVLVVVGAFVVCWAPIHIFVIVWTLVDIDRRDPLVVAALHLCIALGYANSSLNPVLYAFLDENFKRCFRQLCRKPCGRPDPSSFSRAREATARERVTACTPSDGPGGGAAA
# HTR5A inv ag: counter-screen for OPRM1-OPRD1 inverse agonists: human HTR5A inverse agonism; P47898; AID 504634; actives 0.083% (n = 340,000); inhibition, % at 9.3 µM; HTR5A cell line, luminescence; in the data active = inhibition mostly above about 23%, no sharp cut-off; inactive = mostly below about 18%
# OPRM1-OPRD1 ag: OPRM1-OPRD1 heterodimerization agonism. cells, luminescence. activation, % at 9.3 µM. actives 0.3% (n = 340,000); in the data active = activation above about 18%
# HTR5A ag ctr: counter-screen for OPRM1-OPRD1 agonists: human HTR5A agonism | P47898 | actives 0.61% (n = 340,000) | activation, % at 9.3 µM | HTR5A agonist assay, luminescence, cell-based; in the data active = activation mostly above about 9.5%, no sharp cut-off; inactive = mostly below about 7.6%
# MsrA inh confirm: confirmation of bovine MsrA inhibitors. shares compounds with MsrA inh. AID 651822. purified bovine MsrA, absorbance read-out. inhibition, % at 15.5 µM. actives 41% (n = 2,300);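 also: coupled to thioredoxin reductase with NADPH and selenocystamine and DMSO as substrate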
# Hits are given with their value; - = inactive; . = not tested or not shown. A selection: hits, their analogues and other compounds. The true share with any hit is near 1.9%. Rule as the data show it, unless noted: active = inhibition above about 4.5%; inactive = the rest.
SMILES,bovine MsrA act,MsrA inh,OPRM1-OPRD1 inv,HTR5A inv ag,OPRM1-OPRD1 ag,HTR5A ag ctr,MsrA inh confirm
O=c1[nH]c(/C=C/c2ccc([N+](=O)[O-])cc2)c([N+](=O)[O-])c(=O)[nH]1,-,5.4,-,-,-,-,5.6
COc1ccc(C(C(=O)NC(C)(C)C)n2c(-c3ccc(-c4ccccc4)cc3)nc3ccccc32)cc1 (stereo not given),.,-,.,.,.,.,.
CCNC(=O)N1CCN(c2ccc(N3CCN(Cc4ccccc4)[C@H](C)C3)c(C)c2)[C@@H](C)C1,.,-,.,.,.,.,.
O=c1oc2ccccc2cc1-c1ccc(O)cc1O,-,-,-,-,-,-,.
COc1ccc2c(c1)[C@@]1(OCCC=C[C@H]1C)C(=O)N2CC1CC1,.,-,.,.,.,.,.
CSc1ccc(/C=C/C(=O)NC(=O)c2ccccc2O)cc1,-,6.0,-,-,-,-,4.7
COc1cccc(N/N=C(\C#N)S(=O)(=O)C(C)(C)C)c1,-,4.7,.,.,.,.,-
COCc1cc(N2CCN(C(=O)OC(C)(C)C)C[C@H]2C)ccc1N1CC[C@H](O)C1,.,-,.,.,.,.,.
Nc1[nH]c(C(=O)c2ccccc2)c(-c2ccccc2Cl)c1C(=O)NCCc1c[nH]c2ccccc12,.,-,.,.,.,.,.
CN=Cc1nc(-c2ccccc2)oc1O,-,9.9,-,-,-,-,7.3
Nc1[nH]c(C(=O)c2ccccc2)c(-c2ccc(Cl)cc2F)c1C(=O)NCCc1c[nH]c2ccccc12,.,-,.,.,.,.,.
CN(C)c1ccc(C=Nc2cnn(C)c2C(N)=O)cc1,-,4.9,-,-,-,-,-
COc1ccc(NC(=O)N(C)C[C@@H]2OCc3cnnn3CCCC(=O)N([C@@H](C)CO)C[C@@H]2C)cc1,.,-,.,.,.,.,.
CC1CC(C)CN(C(=O)c2cc3cc(Br)cc(Br)c3o2)C1 (stereo not given),-,5.4,-,-,-,-,-
C[C@H]1[C@@H](c2ccccc2)Oc2ccc(Cl)cc2S(=O)(=O)N1Cc1ccc(Cl)cc1,.,-,.,.,.,.,.
CCOC(=O)/C(C#N)=C1/C=CN(C)C(C)=N1,-,6.6,-,-,-,-,6.0
COc1ccc(C(=O)N2CCN(c3cnn(-c4ccccc4)c(=O)c3Cl)CC2)cc1,-,4.7,-,-,-,-,-
CCOC(=O)C1(N(CC)CC)Sc2cc(C)ccc2NC1=O (stereo not given),-,-,-,-,-,-,.
O=C(NCCc1c[nH]c2ccccc12)OCCSS(=O)(=O)O,-,12,-,-,-,-,-
O=c1cc(-c2ccc(O)cc2)oc2ccccc12,-,-,-,-,-,-,.
CC/C(=C/c1sc2ccc(C)cc2[n+]1CCCS(=O)(=O)[O-])SC,.,4.8,.,.,.,.,-
Nc1ccc(-c2nc3c(Cl)cc(N)cc3[nH]2)cc1,-,5.2,-,-,-,-,-
COc1ccc(C2CC(=O)C(c3ccccc3)=CN2Cc2ccccc2)cc1 (stereo not given),.,-,.,.,.,.,.
COc1ccc(-c2nnc(-c3cccs3)o2)cc1OC,-,5.3,-,-,-,-,-
COc1ccc(CN=C(C#N)C2=C(O)c3ccccc3C2=O)cc1,-,-,-,-,-,-,.
SMILES,bovine MsrA act,MsrA inh,OPRM1-OPRD1 inv,HTR5A inv ag,OPRM1-OPRD1 ag,HTR5A ag ctr,MsrA inh confirm
COc1ccccc1C(=O)N1CCN(C(=O)[C@@H](Cc2ccccc2)NC(=O)[C@H]2O[C@@H](n3cnc(C(N)=O)n3)[C@H](O)[C@@H]2O)CC1,.,-,.,.,.,.,.
CCN=C1NC(CCc2ccccc2)C(C(=O)OC)=C(C)N1Cc1ccc(C(F)(F)F)cc1 (stereo not given),.,-,.,.,.,.,.
COC(=O)C1=C(C)N(Cc2ccccc2C(F)(F)F)C(=NCc2ccc3c(c2)OCO3)NC1c1cccc(Cl)c1 (stereo not given),.,-,.,.,.,.,.
O=C(CC1C(=O)NCCN1C(=O)c1ccc(F)cc1)OCc1ccccc1 (stereo not given),-,-,-,-,-,-,.
O=C1CC(C(=O)Nc2ccc(Cl)c(Cl)c2)S/C(=N\N=C\c2ccco2)N1 (stereo not given),-,-,-,-,-,-,.
CS(=O)(=O)c1ccc2nc(NC(=O)c3ccc(S(=O)(=O)NCC4CCCO4)cc3)sc2c1 (stereo not given),-,5.0,-,-,-,-,-
COc1ccc(CCNC(=O)c2cccs2)cc1OC,-,-,-,-,-,-,.
Cc1ccc(NS(=O)(=O)c2cc(-c3n[nH]c(=O)c4ccccc34)ccc2C)cc1,-,5.2,-,-,-,-,5.0
COC(=O)c1cc2c(c3c4cc(C#N)ccc4n(S(=O)(=O)c4ccc(C)cc4)c13)C(=O)N(C)C2,.,-,.,.,.,.,.
Fc1cccc(/C=N/Nc2cc(N3CCOCC3)ncn2)c1,-,4.9,-,-,-,-,-
S=c1nc(-c2ccccc2Cl)n(Cc2cccnc2)c2c1CCCC2,-,5.9,-,-,-,-,4.7
O=C1CC(C(=O)Nc2ccccc2)S/C(=N\N=C\c2ccco2)N1 (stereo not given),-,5.0,-,-,-,-,5.4
COc1cccc2c1Oc1cc([N+](=O)[O-])cc(N(C)C(C)=O)c1C=C2,-,15,-,-,-,-,11
CCN(CC)CCN1C(=O)C(=O)/C(=C(/O)c2ccc(C)cc2)C1c1cccnc1 (stereo not given),-,5.9,-,-,-,-,-
O=C(O)CC1S/C(=N/N=C/c2ccc(-c3ccccc3[N+](=O)[O-])o2)NC1=O (stereo not given),-,4.9,-,-,-,-,-
COC(=O)c1cc2c(c3c4cc(OC)ccc4n(S(=O)(=O)c4cccc(C)c4)c13)C(=O)N(Cc1ccc(N(C)C)cc1)C2,.,-,.,.,.,.,.
COc1ccccc1/C=N\Nc1cn[nH]c(=O)c1Cl,-,5.8,-,-,-,-,4.7
C[C@H](O)[C@@H]1C(=O)N2CCc3c([nH]c4c(-c5ccccc5)cccc34)[C@@H]2C[C@@H]1N(C)C(=S)NCCc1ccccc1,.,-,.,.,.,.,.
Cc1[nH]nc2c1C(c1ccc(Br)cc1)N(c1ccccc1)C2=O (stereo not given),.,-,.,.,.,.,.
COC(=O)c1sc(S(=O)(=O)Nc2ccc(C)c(C)c2)c(C(=O)OC)c1C,-,6.1,-,-,-,-,5.7
C[C@H](CO)N1C[C@H](C)[C@@H](CN(C)C(=O)C2CC2)OCc2cn(nn2)CCCC1=O,.,-,.,.,.,.,.
COC(=O)C1=C(C)N(C)C(=NCc2ccc3c(c2)OCO3)NC1c1cccc(F)c1 (stereo not given),.,-,.,.,.,.,.
CC1=C(C#N)C(=O)NC(=O)/C1=C\c1ccc(-c2ccc(C)cc2[N+](=O)[O-])o1,-,9.2,-,-,-,-,-
Cc1cc(N2CCN(C(=O)OC(C)(C)C)C[C@@H]2C)ccc1N1CCN(Cc2ccccc2)[C@H](C)C1,.,-,.,.,.,.,.
CC(=O)CSc1ccc(-c2nc3ccccc3[nH]2)cn1,-,-,-,-,-,-,.

# Screens (PubChem)
